In PubChem BioAssay (NCI):
Compounds without any hit were thinned out: in the full panel of roughly 83,000, 20% have a hit.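 Results are percent growth after 48 hours of single-concentration exposure. 100 means growth as in untreated cells, lower positive values show inhibition; negative values down to -100 show cell death.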 A number with no mark means an inactive call. Calls of active or inactive are those of the source. The calls were made as follows: active = growth percent below 10; inactive = the rest.

Assays:
Experiment in all cases: NCI-60 one-dose screen, 48 h (100 = growth as untreated, 0 = no growth, -100 = all killed)
Conditions in all cases: 10 µM unless noted
NCI-H23 lung = test system: NCI-H23 lung
NCI-H226 lung = test system: NCI-H226 lung
NCI-H322M lung = test system: NCI-H322M lung
HOP-62 NSCLC = test system: HOP-62 NSCLC
NCI-H460 lung = test system: NCI-H460 lung
HOP-92 NSCLC = test system: HOP-92 NSCLC
NCI-H522 lung = test system: NCI-H522 lung
A549/ATCC NSCLC = test system: A549/ATCC NSCLC
786-0 renal = test system: 786-0 renal
COLO 205 colon = test system: COLO 205 colon

Row | Structure (SMILES) | growth (NCI-H23 lung) | growth (NCI-H226 lung) | growth (NCI-H322M lung) | growth (HOP-62 NSCLC) | growth (NCI-H460 lung) | growth (HOP-92 NSCLC) | growth (NCI-H522 lung) | growth (A549/ATCC NSCLC) | growth (786-0 renal) | growth (COLO 205 colon)
1 | COc1ccc(OC)c(-c2nc(SCC(=O)c3ccc(C#N)cc3)[nH]c(=O)c2C#N)c1 | 98.1% | 101% | 105% | 99.7% | 112% | 99% | 90.4% | 103% | 101% | 86.9%
2 | CS(=O)(=O)Nc1cc(-c2ccc3ncnc(Nc4ccc5c(cnn5Cc5cccc(F)c5)c4)c3c2)cnc1Cl | 10.4% | 20.8% | -5.63% (active) | 9.82% (active) | 22.8% | -20.1% (active) | -11% (active) | 23.6% | 13.3% | -20.2% (active)
3 | CCC(=C(c1ccc(OCCN2CCCCC2)cc1)c1ccc(OCCN2CCCCC2)cc1)c1ccc(Cl)cc1 | -81% (active) | -66.4% (active) | -99% (active) | -73.7% (active) | -80.5% (active) | -83.6% (active) | -69.7% (active) | -72.2% (active) | -88.8% (active) | -66.3% (active)
4 | COc1ccc(/C=N/NC(=O)c2ccc(-n3cc(-c4ccccc4)nn3)cc2)cc1OC | 95.2% | 92.7% | 105% | 101% | 111% | 94.9% | 99.6% | 104% | 98.1% | 91.7%
5 | O=C(/C=C/c1cccs1)Nc1ncc(Cc2ccccc2F)s1 | 47.5% | 57.8% | 37.9% | 22.4% | 12.9% | 60% | 6.23% (active) | 29% | 30.8% | 4.7% (active)
6 | O=C(O)c1cn(C2CC2)c2cc(N3CCN(Cc4ccc5ccccc5c4O)CC3)c(F)cc2c1=O | 26.4% | 9.01% (active) | 23.4% | -31% (active) | 6.73% (active) | -6.42% (active) | 24.8% | -23.4% (active) | 38.3% | 33.4%
7 | COc1cc2c(cc1OCCCN1CCN(CCCOc3cc4c(cc3OC)C(=O)N3CCC[C@H]3C=N4)CC1)C=CC(C)(C)O2 | -58.5% (active) | -70.3% (active) | -80.7% (active) | -50.9% (active) | -94.8% (active) | -29.6% (active) | -80.5% (active) | -79.2% (active) | -97.1% (active) | -76.8% (active)
8 | Cc1cc(C)c2c(c1)N(C)c1ncnc(-n3cnc4cc(C)ccc43)c1CC2C (stereo not given) | 37.9% | 49.9% | 48.5% | 31.8% | 7.26% (active) | 38.3% | -0.316% (active) | 26.2% | 22.8% | 0.292% (active)
9 | CNC(=O)c1[nH]cc(-c2ccc(OC)cc2)c1-c1cc(OC)c2c(c1OC)OCO2 | 97.6% | 97.8% | 96.2% | 85.3% | 105% | 89.6% | 101% | 99.1% | 96.7% | 118%
10 | CN(C)c1ccc(C(=O)OCCCCCCl)cc1 | 90.7% | 99% | 85.4% | 91.8% | 104% | 89.3% | 89.2% | 100% | 95.3% | 110%
11 | COC1=CC(c2ccc[nH]2)=N/C1=C\c1[nH]c(C)c(CC(=O)NCc2ccccc2)c1C | 23.9% | 28.8% | 42.7% | 20.6% | 10.9% | -7.96% (active) | 17% | 18.1% | -42.7% (active) | 1.08% (active)
12 | CN1C(=O)/C(=C\c2nc([P+](c3ccccc3)(c3ccccc3)c3ccccc3)c(N3CCOCC3)o2)SC1=S | 81.6% | 106% | 91.2% | 97.9% | 97.6% | -33.6% (active) | 93.6% | 86.1% | 97.5% | 88.1%
13 | Cc1c(O)cc(-c2cnc(Nc3ccccc3)s2)c(O)c1C | 87.1% | 98.6% | 96.6% | 97.4% | 99.3% | -64.4% (active) | 83.4% | 93.1% | 107% | 107%
14 | COC(=O)Nc1nc2ccc(S(=O)c3ccccc3)cc2[nH]1 (stereo not given) | 64.4% | 92.9% | 88% | 99.4% | 60.3% | 75.5% | 65.8% | 57.7% | 80.4% | 67.5%
15 | Cc1cc(N2CCN(CCNc3ccnc4cc(Cl)ccc34)CC2)nc(N2CCOCC2)n1 | 42.8% | 79.5% | 74.9% | 81.4% | 64.6% | 47.7% | 76.5% | 71.4% | 74% | 11.6%
16 | O=S(=O)(Nc1cc(Cl)ccc1Cl)c1ccc(-c2cnc(C3CC3)o2)cc1 | 52.8% | 40.3% | 59.4% | 39.8% | 24.8% | 40.4% | 0.738% (active) | 45.2% | 33% | 43.5%
17 | Cn1ccnc1C(=O)/C=C/c1ccc(C(=O)Nc2ccc(Cl)cc2)cc1 | -18.7% (active) | 16.8% | 0.414% (active) | -4.38% (active) | -28.7% (active) | 17% | -5.14% (active) | 6.96% (active) | -78.8% (active) | 1.1% (active)
18 | COc1ccc(C2=C(Nc3ccc(C(=O)Nc4ccccc4)cc3)C(=O)N(C)C2=O)cc1 | 88.7% | 95.2% | 88.7% | 72.2% | 108% | 117% | 59.9% | 78.2% | 105% | 105%
19 | COc1ccc(-c2nc3c(ncc4ccc(=O)[nH]c43)s2)cc1 | 78.8% | 76.1% | 77.7% | 90.2% | 40.8% | 87.7% | 85.3% | 56.1% | 88.3% | 83.6%
20 | Cc1cccc(CNc2c3ccccc3nc3ccccc23)c1 | 29.7% | 40.6% | 40.3% | 40.4% | 8.71% (active) | 7.05% (active) | 52.1% | 22.6% | 24.2% | -16.2% (active)
21 | O=S(=O)(NCCCNc1nccc(-c2c(-c3ccc(F)c(O)c3)nc3occn23)n1)c1ccc(Cl)cc1 | 70.7% | 103% | 85.3% | 88.3% | 62.3% | 68.8% | 63.1% | 72.4% | 106% | 42.9%
22 | N#Cc1c(-c2ccc(Cl)cc2)nc(NN2C(=O)c3ccccc3C2=O)nc1N1CCOCC1 | 97.2% | 99.9% | 111% | 97.9% | 106% | 99.8% | 97.5% | 107% | 99.8% | 110%
23 | O=C1/C(=C\c2ccc3nccnc3c2)SC(=S)N1CCc1ccc(O)cc1 | 98.2% | 96% | 103% | 108% | 102% | -3.77% (active) | 65.9% | 101% | 60.6% | 119%
24 | Cc1cccc(/C=C2\CN(C(=O)OC(C)(C)C)C/C(=C\c3cccc(C)c3)C2=O)c1 | 92.7% | 99.6% | 95.8% | 96.9% | 110% | 87.3% | 63.8% | 97.4% | 94.6% | 115%
25 | O=c1[nH]c(Cc2nc3ccccc3s2)nc2cc(Br)ccc12 | 86.1% | 76.8% | 88.8% | 37.6% | 53.3% | 84.9% | 58.7% | 61% | 68% | 88.3%
